Measurements taken from the supplement of paper PMC10338343.
± gives the standard deviation. Over roughly 8,200 sequences, “pre-steady-state target cleavage rate” has its median near 0.024; the highest 2% begin near 1.3. The sample as a whole holds a higher share of the highest values than the screen did.

Tested on: MIWI (PIWIL1) piRISC loaded with L1MC piRNA (30 nt)
Assay: pre-steady-state target cleavage rate (min^-1); MIWI and MILI are mouse PIWI proteins and EfPiwi is from a freshwater sponge; tags in brackets are library labels; higher = faster piRNA-guided slicing of the target
Details: guide: L1MC piRNA 5'p-UAACUAAAUACUAUGCAAGCUGUAGGUCCU
In short: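 The pre-steady-state cleavage rate was obtained by Cleave-'n-Seq with a burst-and-steady-state fit. A transcribed, DNA-blocked target RNA library (0.1 nM) was mixed with 1 nM active affinity-purified piRISC carrying one synthetic guide, with or without 500 nM GTSF1 partner protein, in HEPES–potassium acetate buffer at 33 °C for 0–8 or 0–960 min. Uncleaved targets were sequenced and normalised to depth and to weakly complementary targets, with three trials pooled and k3 capped at 0.0001 min^-1.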

[1] = auxiliary factor: 500 nM mouse GTSF1
[2] = auxiliary factor: none (no GTSF1)

Row | Sequence | pre-steady-state target cleavage rate [1] | pre-steady-state target cleavage rate [2]
1 | AGGACCUAACAGCUUGCAUAGUAUUUAGUUA | 1.1 ± 0.059 | 0.0788 ± 0.016
2 | AGCGACCUACAGCUUGCAUAGUAUUUAGUUA | 1.37 ± 0.049 | 0.112 ± 0.019
3 | UCCACCUACAGCUACGAUAGUAUUUAGUUA | 0.121 ± 0.016 | –
4 | UGGAGGAACAGCUUGCAUAGUAUUUAGAAA | 0.364 ± 0.037 | 0.00934 ± 0.004
5 | UGGACCUACAGCUUGCAAAGUAUUUAGUUA | 1.36 ± 0.058 | 0.0474 ± 0.0097
6 | UCCACCUACACCUUGCAUAGAAUUUAGUUA | 0.337 ± 0.066 | 0.0107 ± 0.003
7 | UGGACCUACAGCAAGCAUAGUAUUUACAAA | 0.273 ± 0.051 | –
8 | UCCUGGAUCAGCUUGCAUUGUUUUUAGUUA | 0.0337 ± 0.0067 | 0.00759 ± 0.0022
9 | UCCUGGAUGUCGAAGGAUAGUAUUUUGUUA | – | < 0.0001
10 | UCGACCUACAGCUUGUAUAGUAUUUAGUUA | 1.7 ± 0.074 | 0.0725 ± 0.015
11 | UGGACCUACACCUUGCAUAGUAUAUAGUUA | 0.523 ± 0.041 | 0.0327 ± 0.007
12 | UCGACCUACAGCUUGCAUAGUAUUUAGCUUA | 0.375 ± 0.05 | 0.0283 ± 0.0087
13 | UCCUGGAUCAGCUUGCAUACUAUUUUCAAA | 0.00597 ± 0.0043 | –
14 | UCCUCCUACAGCUUGCAUAGAAAUUAGUUA | 0.169 ± 0.019 | 0.00268 ± 0.0024
15 | UCCUGCUACAGCUUGCAUAGUAUUUAGUCUA | 0.156 ± 0.025 | 0.00747 ± 0.0028
16 | UCCUGGAUCAGCUAGCAUAGUAUUUUCAAA | 0.0506 ± 0.015 | –
17 | UCCUGCUACAGCUAGCAUAGUAUUUACAAA | 0.234 ± 0.049 | –
18 | UCCUGGAUGUCCUUGCAUAGUAGUUAGUUA | 0.00603 ± 0.0046 | 0.00268 ± 0.0023
19 | AGCUGCUACAGCUUGCAUAGUAUUUAGUUA | 1.49 ± 0.07 | 0.0697 ± 0.012
20 | AGGACCUACAGCUUGCAUGGUAUUUAGUUA | 1.35 ± 0.073 | 0.0615 ± 0.012
21 | UCCUGGAUCAGCUUGCUUAGUAUUUAGAAA | 0.116 ± 0.021 | 0.00482 ± 0.0028

Row | Sequence | pre-steady-state target cleavage rate [1] | pre-steady-state target cleavage rate [2]
22 | UCCUGGAACAGGUUGCAUAGUAUUUACUUA | 0.164 ± 0.023 | 0.0109 ± 0.0022
23 | UGGACCUACACCUUGGAUAGUAUUUAGUUA | 0.815 ± 0.069 | 0.0418 ± 0.0063
24 | AGGAGGAACAGCUUGCAUAGUAUUUAGUUA | 1.41 ± 0.065 | 0.0955 ± 0.019
25 | AGGACCAACAGCAUGCAUAGUAUUUAGUUA | 1.39 ± 0.048 | 0.0703 ± 0.016
26 | AGGACCUACAGCAUGCAUAGUAUUUACAAA | 0.526 ± 0.066 | 0.00349 ± 0.0032
27 | UCGACCUACUGCAUGCAUAGUAUUUAGUUA | 1.33 ± 0.056 | 0.0324 ± 0.0055
28 | UCCUCCUACAGCUUGCAUACUAUUUACUUA | 0.197 ± 0.023 | 0.018 ± 0.0033
29 | UCCACCUACAGCCUGCAUAGUAUUUAGUUA | 1.15 ± 0.033 | 0.0634 ± 0.01
30 | UCCUGGAUGAGCUUGCAAAGUAUUUUGUUA | 0.267 ± 0.029 | 0.0136 ± 0.0037
31 | UCGACCUACAGCUUCGAUAGUAUUUAGUUA | 0.911 ± 0.058 | 0.00251 ± 0.0018
32 | UCCUGGUUCAGCUUGCAUAGUAUUUAGUAA | 0.528 ± 0.055 | 0.0354 ± 0.008
33 | UGGACCUACAGCUUGCAUACAAUUUAGUAA | 0.00447 ± 0.0027 | –
34 | UCCACCUACAGCUUGCAUUCAAUUUAGUUA | 0.0179 ± 0.0084 | –
35 | UCCUCCUACAGCUUGCAUAGUAAAAAGUUA | 0.231 ± 0.023 | –
36 | UCCUGGAUGUGCUUGCAUUGUUUUUAGUUA | 0.0048 ± 0.0031 | –
37 | UCCUGGAUCAGCUUGCAUCGUAUUUAGUUA | 0.327 ± 0.02 | 0.032 ± 0.0077
38 | UCCUCCUACAGCUUGCAUAGUAUAUUGUUA | 0.368 ± 0.033 | 0.0145 ± 0.0039
39 | UCCUCCUACAGCUUGCUUAGUAUAUAGUUA | 0.617 ± 0.034 | 0.0104 ± 0.0032
40 | UCCUGGAUGUCGAACGUAAGUAUUUAGUAUA | < 0.0001 | –
41 | UCCUCCUACAGCUUCGAUAGUAUUUAGAAA | 0.0755 ± 0.019 | –
42 | UCCUGCUACAGCUAGCAUAGUAUUUUCAAA | 0.0744 ± 0.023 | –

Row | Sequence | pre-steady-state target cleavage rate [1] | pre-steady-state target cleavage rate [2]
43 | UGGUCCUACUGCUUGCAUAGUAUUUAGUUA | 1.22 ± 0.05 | 0.0687 ± 0.01
44 | UCCUGCUAGAGCUUGCAUACUAUUUAGUUA | 0.248 ± 0.03 | 0.0221 ± 0.0058
45 | UCCACCUACAGCUUGCAUAGUAUUUGGUUA | 0.555 ± 0.038 | 0.0358 ± 0.0079
46 | UCCUGGUACAGCAUGCAUAGUAAUUAGUUA | 0.457 ± 0.054 | 0.0118 ± 0.0031
47 | UGCUGCUACAGCUUGCAUAGUAUUUAGUUA | 1.55 ± 0.058 | 0.0595 ± 0.011
48 | UCCUGGAACUGCUAGCAUAGUAUUUAGUUA | 0.534 ± 0.037 | 0.00949 ± 0.0035
49 | UGGACCUACAGCUUGCAUAGUAUUAGUUA | 0.172 ± 0.032 | 0.00299 ± 0.0019
50 | UGGACCUUCUGCUUGCAUAGUAUUUAGUUA | 1.3 ± 0.066 | 0.0534 ± 0.0096
51 | UGGAGCUACAGCAUGCAUAGUAUUUAGUUA | 1.14 ± 0.042 | 0.0429 ± 0.0078
52 | UGGAGGAACAGCUUGCAUAGUAUUUAGUUA | 1.26 ± 0.049 | 0.0795 ± 0.015
53 | UGGACCUACACCUUGCAUAGUAUUUAGUUA | 1.23 ± 0.045 | 0.0585 ± 0.0088
54 | UCGACCUACAGCUUGCAUUGUAUUUACUUA | 0.49 ± 0.028 | 0.0226 ± 0.0052
55 | UCGAGCUACAGCUUGCAUAGUAUUUAGAAA | 0.407 ± 0.039 | 0.0061 ± 0.0023
56 | AGGACCUACAGCUGGCAUAGUAUUUAGUUA | 1.29 ± 0.057 | 0.0579 ± 0.011
57 | UCGACCUACAGCAUGCUUAGUAUUUAGUUA | 0.915 ± 0.057 | 0.0113 ± 0.0023
58 | UCCUGGAUGUCCUUGCAUACUAUUUAGUUA | 0.0164 ± 0.0047 | 0.00616 ± 0.0016
59 | UCCUCCUACAGCUUGCAUAGUUUUUACAAA | 0.185 ± 0.029 | –
60 | UCGACCUACAGCAUUGCAUAGUAUUUAGUUA | 1.19 ± 0.082 | 0.0581 ± 0.012
61 | UCGACCUACAGCUUGGUUAGUAUUUAGAAA | 0.224 ± 0.04 | –
62 | AGGACCUACUGCUUGCAUAGUAUUUAGAUA | 0.471 ± 0.048 | 0.0411 ± 0.0086
